SARS PLpro yeast – SARS-CoV PLP inhibition in yeast; S. cerevisiae expressing SARS-CoV PLpro, growth rescue; 0.19% of 330,000 active; Potency, µM (doses to about 32.9 µM), without a hit: at the highest dose activity, positive = growth rescue, most hits filed as activators; also: potency is read from the fitted curve at half-maximal effect; 0% is about no effect; nearly all actives have a fitted effect of over 55% in size
NS1 function inh – inhibitors of influenza NS1 protein function | AID 2326 | Potency, µM (top dose mostly 46.1 µM), inactives show at the top dose activity, positive = more growth | 0.4% of 270,000 active; also: potency is read from the fitted curve at half-maximal effect; actives are rising curves; nearly all actives have a fitted effect of over 50% in size
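In this qHTS, NS1 from influenza A is expressed in budding yeast, where it slows growth. Cells are switched from glucose to 2% galactose medium (pH 6.0, -URA), treated with compound, and growth recovery is read at OD600.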
Cycloheximide cs – counter-screen for Shiga toxin inhibitors: cycloheximide protein synthesis inhibition; AID 2314; cell reporter, cycloheximide protein synthesis inhibition counterscreen; 12% of 300,000 active; max response, %; in the data active = max response mostly above about 13%, no sharp cut-off; inactive = mostly below about 14%; also: read at 38.3 µM for the half of the compounds with a filed dose; 0% is about no effect
Shiga inhibitor – Shiga toxin inhibition; 9.2% of 290,000 active; Vero cells, Shiga toxin protein synthesis inhibition reporter; inhibition, % at 38.7 µM; in the data active = inhibition mostly above about 28%, no sharp cut-off; inactive = mostly below about 43%; also: 0% is about no effect
* hit, by the source's call; ? = inconclusive; / = no result given; + = active, no number. In the library only some 12% were active in any assay of this set; here they are far more common. Unless noted, calls follow the shape of the full dose curve.

SMILES | SARS PLpro yeast | NS1 function inh | Cycloheximide cs | Shiga inhibitor
FC(F)(F)c1ccccc1NC(=S)N/N=C1\CC2CC=CC12 (stereo not given) | 0.1% | / | 23.2* | 77.1*
CN1/C(=C\C(=O)c2cncc(Br)c2)C(C)(C)c2ccccc21 | -14.6% | -31.1% | 2.1 | 10.1
CC(C)COC(=O)Nc1nnc(SCc2ccccc2F)s1 | -6.0% | -10.7% | 7.3 | -10.5
c1ccc2nc3c(nc2c1)OCC1CCCCN31 (stereo not given) | 0.0% | 2.2% | 53.5* | 107.9*
CCOC(=O)c1c(NC(=O)CSc2nnc(C)o2)sc(C)c1C | 0.6% | -36.8% | -4.8 | -3.9
Cc1ccc(/C=N/Nc2ccc(C(=O)O)cc2)s1 | 0.1% | / | 7.9 | 49.5
Cc1ccc(C(NC(=O)CN2C(=O)NC3(CCCC3)C2=O)c2ccccc2)cc1 (stereo not given) | -3.8% | / | / | /
COc1ccc2c(=O)c(C(=O)NCCc3ccccc3)c[nH]c2c1 | 0.4% | 19.4% | 24.9* | 17.9*
CN1CCc2c(sc(NC(=O)c3ccc([N+](=O)[O-])o3)c2C(N)=O)C1 | 6.2% | 2.6% | 27.4* | 25.5*
Cn1c(=O)c2sc3c(c2n(CC(=O)Nc2ccccc2)c1=O)COC(C)(C)C3 | 2.0% | 7.6% | 3.5 | 9.7
COc1ccccc1NC(=O)Nn1cnnc1 | 6.3% | -10.7% | -2.0 | 3.1
CCc1nnc(NC(=O)c2cc3ccccc3oc2=O)s1 | -3.2% | -11.8% | 10.7* | -2.7
COc1ccccc1CNC(=O)c1n[nH]c2ccccc12 | -1.5% | 3.0% | 28.8* | 45.7*
CC(=O)c1ccc(NC(=O)NC2CCCCCCC2)cc1 | 0.0% | -23.8% | 38.6* | 94.8*
CCOc1ccc(OCCOCCN2CCOCC2)cc1 | -2.4% | -8.4% | -4.6 | -5.1
COc1ccc(NC(=O)CN(C)CC(=O)Nc2cccc(S(=O)(=O)N(C)c3ccccc3)c2)cc1 | 0.6% | / | -1.5 | 0.9
O=C(NCCCNC(=O)c1ccc(Cl)cc1Cl)c1ccccn1 | 0.5% | -2.8% | -3.3 | -5.8
COc1c(/C=N/Nc2ccc(C(=O)O)cc2)c(CCN(C)C(C)=O)cc2c1OCO2 | 0.6% | 7.1% | 25.0* | 69.7*
CCOC(=O)C1(Cc2ccc(OC)cc2)CCN(C(=O)c2cc3ccccc3[nH]2)CC1 | -4.0% | / | 53.9* | 118.3*
COC(=O)c1ccc(-c2ccc(/C=N/NC(=O)CC3(C)OCCCO3)o2)cc1 | -2.6% | -31.2% | 35.8* | 43.3*
CCOC(=O)CC1(C)OCC(C[N+]2(C)CCCCC2)O1 (stereo not given) | 0.1% | / | 1.2 | 2.5
Cc1ccc(Oc2ncnc3sccc23)cc1 | 19.8% | 11.4% | 55.0* | 90.5*
CN(C(=O)c1ccco1)c1nc(-c2ccc(F)cc2)cs1 | 3.4% | -27.0% | 44.5* | 57.8*
COc1ccc(OC)c(NC(=O)Cn2c(C)nc3ccccc3c2=O)c1 | -1.8% | -5.5% | 32.4* | 81.6*
O=C(N/N=C/c1c(O)n(CCC2=CCCCC2)c(=S)[nH]c1=O)c1ccccc1 | 11.2µM* | ? | 34.9* | 37.6*
SMILES | SARS PLpro yeast | NS1 function inh | Cycloheximide cs | Shiga inhibitor
COc1ccc(NC(=O)C2CCN(c3nc(-c4ccc(OC)cc4)no3)CC2)cc1 | -1.7% | -7.7% | -2.7 | 14.4
Cc1c2ccccc2nc2c(F)c(N(C)C)c(F)c(F)c12 | -24.4% | -1.6% | 27.7* | 23.1
CCC(NC(=O)Cc1cccs1)c1ccccc1 (stereo not given) | -8.3% | 0.1% | 1.8 | -9.5
O=C(NC1CCCCC1)C(c1cc2c(cc1[N+](=O)[O-])OCO2)N1CCCCC1 (stereo not given) | 9.5% | -4.6% | 16.3 | 54.2*
CC1CCN(c2ccc(NC(=O)c3ccc([N+](=O)[O-])o3)cc2)CC1 | -18.0% | / | / | /
Cc1ccc(NC2=C(Cl)C(=O)OC2OC(=O)c2ccc(C)cc2)cc1 (stereo not given) | -18.6% | / | 7.1 | 18.1
COc1ccc(-c2nc3c(n2O)CCC/C3=N\O)cc1 | -2.3% | 6.6% | 27.3* | 76.7
CCc1noc(C)c1C(=O)Nc1ncc(C)s1 | -2.9% | -1.2% | 18.6* | 41.2*
COc1ccc(NS(=O)(=O)c2cccc(C(=O)NCc3cccnc3)c2)cc1 | -0.2% | / | / | /
O=C(NC1CCCC1)c1cc(-c2ccc(F)cc2)on1 | -1.2% | -9.7% | 45.9* | 95.7*
CCOc1ccc(NC(c2ccccn2)c2oc(CO)cc(=O)c2O)cc1 (stereo not given) | 24.4% | 1.1% | 45.9* | 81.3*
O=C(Nc1ccc2c(c1)OCCO2)c1cc(-c2ccccc2)nc2ccccc12 | -15.8% | -14.1% | 15.9 | -15.8
CCOCC(=O)Nc1cccc(Br)c1 | 0.3% | -3.0% | 5.4 | 14.9
Oc1ccccc1-c1cc(-c2ccccc2Cl)[nH]n1 | / | -103.6% | 25.4* | 101.3*
COc1ccc(Br)c(-c2nc(CS(=O)(=O)c3ccc(F)cc3)no2)c1 | 0.8% | 0.3% | 19.8* | 36.8*
